An excerpt weighted towards active compounds, which were near 5.8% of everything screened.
PINK1 modulator – modulators of PINK1 expression | PINK1 immunofluorescence, high-content cytometry, 24 h | Potency, µM (highest dose often 76.6 µM), without a hit: at the highest dose activation (PINK1 increase), actives largely listed as activators | 410,000 tested, 0.2% active; active means well fitted activation curve with a large enough effect; inconclusive means small, poorly fitted or top-dose-only effect; cell line not stated here; further: % of control where 0% means no effect; nearly all actives have a fitted effect of over 65% in size
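Compound titrations (5 concentrations, 24 h) on a stable cell line; DMSO and CCCP controls. Endpoint: fixed-cell PINK1 immunofluorescence with mitochondrial, cell and nuclear markers, scanned by microplate cytometer.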
MCF10A rerep – DNA re-replication induction in MCF 10a cells; 350,000 tested, 2.9% active; Potency, µM (top dose mostly 46.1 µM), inactives show at the highest dose activity, positive = re-replication, most hits filed as activators; MCF 10A DNA re-replication, Hoechst nuclear intensity, 48 h; further: % of control where 0% means no effect; nearly all actives have a fitted effect of over 50% in size
12-LOX inh – ALOX12 (human) lipoxygenase inhibition | P18054 | purified 12hLO, xylenol orange hydroperoxide absorbance | Potency, µM (doses to about 108 µM), without a hit: at the top dose activity change, negative = inhibition, usual class: inhibitors | 580,000 tested, 1.1% active; further: on the % scale 0 is the no-effect control and ±100 the full control effect
Target sequence (P18054 whole entry, looked up): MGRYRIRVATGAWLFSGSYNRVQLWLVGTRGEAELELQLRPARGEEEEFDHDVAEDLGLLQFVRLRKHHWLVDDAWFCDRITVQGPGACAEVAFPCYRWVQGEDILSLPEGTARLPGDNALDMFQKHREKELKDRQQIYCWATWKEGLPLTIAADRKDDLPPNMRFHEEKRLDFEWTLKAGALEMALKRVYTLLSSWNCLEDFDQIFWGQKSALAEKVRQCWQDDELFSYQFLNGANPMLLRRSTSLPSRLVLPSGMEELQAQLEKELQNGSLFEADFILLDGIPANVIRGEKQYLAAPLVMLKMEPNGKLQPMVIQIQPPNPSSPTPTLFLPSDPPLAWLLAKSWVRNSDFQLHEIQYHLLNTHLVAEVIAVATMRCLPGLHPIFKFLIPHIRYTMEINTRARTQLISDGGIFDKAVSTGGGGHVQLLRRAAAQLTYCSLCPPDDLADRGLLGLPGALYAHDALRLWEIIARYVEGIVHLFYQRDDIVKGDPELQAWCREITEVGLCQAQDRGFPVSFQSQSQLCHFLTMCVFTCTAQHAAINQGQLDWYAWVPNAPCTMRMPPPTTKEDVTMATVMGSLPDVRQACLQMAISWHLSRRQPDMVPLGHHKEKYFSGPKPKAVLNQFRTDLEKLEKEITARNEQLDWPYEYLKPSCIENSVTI
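Hydroperoxide product was detected by ferrous iron/xylenol orange as the 573 to 405 nm absorbance ratio. Arachidonic acid at 40 uM (final) was turned over for 30 min at room temperature by 150 nM human 12hLO, pH 7.0 Hepes buffer, after 15 min compound preincubation.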
SW480 rerep – DNA re-replication induction in SW480 cells; AID 624297; SW480 DNA re-replication, Hoechst DNA content imaging, 48 h; Potency, µM (titrated, usually from 46.1 µM), inactives show top-dose re-replication activation, most hits filed as activators; 340,000 tested, 1.8% active; further: % of control where 0% means no effect; nearly all actives have a fitted effect of over 55% in size
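Compounds, transferred as 23 nL by pin tool, were incubated with cells for 48 hr; DNA content per nucleus was then quantified by Hoechst staining and fluorescence plate imaging.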
KB-3-1 tox – KB-3-1 parental cell cytotoxicity; AID 1347075; KB-3-1 viability, CellTiter-Glo ATP luminescence, 72 h; Potency, µM (titrated, usually from 46.1 µM), most hits filed as cytotoxic; 400,000 tested, 1.4% active; further: on the % scale 0 is the no-effect control and ±100 the full control effect; nearly all actives have a fitted effect of over 60% in size
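KB-3-1 cells, DMEM (no phenol red) + 10% FBS; compound by pin transfer, 72 h, 37 °C. Readout: CellTiter-Glo luminescence after 10 min. Data normalized, curve-fitted.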
KB-V1 MDR tox – kills drug-selected multidrug resistant KB-V1 cells. 400,000 tested, 3.4% active. Potency, µM (titrated, usually from 46.1 µM), actives largely listed as cytotoxic. KB-V1 MDR cells viability, CellTiter-Glo, 72 h; further: on the % scale 0 is the no-effect control and ±100 the full control effect; nearly all actives have a fitted effect of over 60% in size
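Luminescent ATP read-out (CellTiter-Glo, 10 min) measures survival of drug-selected KB-V1 MDR cells after 72 h, 37 degrees C compound exposure. Medium: phenol-red-free DMEM, 10% FBS. Values from fitted concentration-response curves.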
Active calls of the source: *; i = inactive; ? = inconclusive; nt = no result given; [ ] = dose if it differs, or a comment. Unless noted, the call rests on the fitted dose curve; in most records, active means well fitted curve in the direction sought with a large enough effect; inconclusive means small, poorly fitted or top-dose-only effect, or another doubt; inactive means no such curve, though single readings can be large; an effect the other way counts as inactive or inconclusive. Potency means the concentration at half of the fitted maximal effect.

SMILES	PINK1 modulator	MCF10A rerep	12-LOX inh	SW480 rerep	KB-3-1 tox	KB-V1 MDR tox
CCN1C(=O)/C(=C\c2ccncc2)SC1=Nc1ccc(C)c(C)c1	-0.1%	?	-17.8%	-1.0%	?	14.6µM*
CC(C)CCN1CCC(N2CCN(S(=O)(=O)c3ccc4c(c3)CCC4)CC2)C1=O (stereo unspecified)	nt	nt	-6.2%	nt	nt	nt
CC1CCCC(NC(=S)NC(=O)c2ccco2)C1C (stereo unspecified)	8.9%	17.8%	31.6µM*	-2.5%	i	18.4µM*
Cc1ccc(NC2=C/C(=N/S(=O)(=O)c3cccs3)c3ccccc3C2=O)cc1	-1.9%	8.2µM*	-16.9%	?	2.31µM*	?
CN(Cc1ccco1)C(=O)c1cc(-c2ccccn2)nc2ccccc12	nt	nt	15.8%	nt	nt	nt
O=C1/C(=C/c2ccc(F)c(Br)c2)CCc2ccccc21	nt	nt	-0.8%	nt	nt	nt
O=C(Nc1cccc(S(=O)(=O)N2CCCCC2)c1)c1cccc2cccnc12	nt	nt	-1.5%	nt	nt	nt
CC(=O)NC(c1cc(Cl)c2cccnc2c1O)C1CC1 (stereo unspecified)	6.2%	?	?	1.3µM*	i	16.4µM*
COc1cccc2c(Nc3ccccc3O)cc(C)nc12	nt	nt	-0.2%	nt	nt	nt
CCC1(C)Cc2c(sc3nnn(CC(=O)Nc4ccccc4C)c(=O)c23)CO1 (stereo unspecified)	-2.2%[38.3 µM]	-1.4%	-27.2%	0.9%	i	14.6µM*
Cc1nc(Nc2nc3ccccc3o2)nc(C)c1C	2.1%	3.8%	-1.5%	5.7%	i	?
COc1ccccc1C(=O)Nc1sc2c(c1C(N)=O)CCC(C)C2 (stereo unspecified)	nt	nt	-18.1%	nt	nt	nt
CCOC(=O)c1c(-c2ccc(OC)cc2)csc1/N=C/C1C(=O)CCCC1=O	?	?	8.4%	?	i	i
CCC(=O)c1c(OCCC(C)C)ccc2c(C)cc(=O)oc12	nt	nt	-3.7%	nt	nt	nt
O=C(COC(=O)c1ccco1)Nc1ccc(Cl)c(C(F)(F)F)c1	nt	nt	-2.7%	nt	nt	nt
Cc1ccc[n+]([O-])c1C	nt	nt	24.8%	nt	nt	nt
CC(C(=O)Nc1ccc2c(c1)OCO2)N(C)CC(=O)Nc1ccc(Cl)cc1 (stereo unspecified)	1.7%	-4.9%	?	-5.0%	i	23.1µM*
COc1cc(NC(C(=O)Nc2cccc(C(C)=O)c2)c2ccccc2)cc(OC)c1OC (stereo unspecified)	7.4%	-21.3%	7.8%	-32.3%	?	4.61µM*
Cc1cc2c(cc1C)CSC(c1ccccc1OC(=O)c1ccc(I)cc1)SC2	nt	nt	-8.6%	nt	nt	nt
Cc1cccc(C(=O)CC(=O)c2cccc(C)c2)c1	nt	nt	11.6%	nt	nt	nt
Cc1ccc(C(=O)NCCS(=O)(=O)N2CCN(c3ccccc3F)CC2)cc1[N+](=O)[O-]	3.7%	3.1%	-28.4%	-23.1%	i	i
COc1ccc(C(=O)c2ccc(Br)cc2)c2ccccc12	5.9%	7.31µM*	18.2%	-2.4%	?	18.4µM*
O=C(Nc1cc2c(cc1C(O)c1ccccc1)OCCO2)c1cccc(Br)c1 (stereo unspecified)	nt	nt	-41.9%	nt	nt	nt
COC(=O)c1cccc(C23CC4(C2)[C@H](CN(Cc2ccc(C(F)(F)F)cc2)[C@@H]4c2ccccc2)C3c2ccc(C(F)(F)F)cc2)c1 (stereo partly specified)	3.9%	-0.1%	-21.8%	-0.5%[9.22 µM]	13µM*	i
C/C(=N\N=C(/N)SC1CC(=O)N(c2ccccc2)C1=O)c1cccs1 (stereo unspecified)	3.3%[38.3 µM]	2.31µM*	4.5%	3.66µM*	i	i
SMILES	PINK1 modulator	MCF10A rerep	12-LOX inh	SW480 rerep	KB-3-1 tox	KB-V1 MDR tox
C=CCn1c(SCC(=O)NC2CCCCC2)nnc1-c1ccc(OC)cc1	-1.1%	-37.9%	7.0%	-7.5%	i	4.11µM*
CCOC(=O)c1c(NC(=O)COc2ccccc2Br)sc2c1CCCCC2	2.4%	nt	-4.5%	nt	i	i
CCOc1ccc(NC(=O)N(C(C)C)C2CCN(C(C)=O)CC2)cc1	0.8%	nt	-7.4%	nt	nt	nt
CCCCN(Cc1ccccc1)c1ccc(NS(=O)(=O)c2ccc(C(C)(C)C)cc2)cc1C(=O)O	nt	nt	14.1µM*	nt	nt	nt
CSC1=N/C(=C\C=C\c2ccco2)C(=O)S1	nt	nt	3.16µM*	nt	nt	nt
C=CCNC(=O)c1coc(COc2ccc3c(c2)C(c2cccc(C)c2)N(C(=O)C2CC2)CC3)n1 (stereo unspecified)	nt	nt	2.2%	nt	nt	nt
Cc1ccc(OCC(=O)N/N=C/C=C/c2ccco2)cc1C	-1.0%	?	39.8µM*	6.7%	i	i
CN1CCN(C(=O)c2cccc(-c3cnc4cnc(-c5ccccc5Oc5ccccc5)cn34)c2)CC1	-0.1%	nt	10.2%	nt	?	7.31µM*
COc1ccc(Cc2nnc(NC(=O)c3ccc(OC)c(OC)c3)s2)cc1	3.4%	3.66µM*	3.5%	?	?	i
Cc1ccc(Cl)cc1N(CC(=O)Nc1cccc(N(C)S(C)(=O)=O)c1)S(C)(=O)=O	0.7%	-2.8%	-0.6%	2.9%	i	i
Cc1ccc(C)c(N2CCN(C(=O)c3noc(-c4ccc[nH]c4=O)n3)CC2)c1	nt	nt	40.0%	nt	nt	nt
Cc1ccc(Oc2cc(NC(=O)CCCn3nc([N+](=O)[O-])cc3C)cc([N+](=O)[O-])c2)cc1	?	-1.1%	-2.5%	-0.1%	i	5.17µM*
Nc1ccc2nc(CCCCCCCCc3nc4ccc(N)cc4[nH]3)[nH]c2c1	3.2%	2.31µM*	21.6%	-0.3%	i	i
CC(C)(C)OC(=O)COc1ccc2c(=O)c(-c3ccccc3)coc2c1	nt	nt	-7.4%	nt	nt	nt
CN1CSC2=C(C#N)C(c3cccc(OCc4ccccc4)c3)CC(=O)N2C1 (stereo unspecified)	11.1%	7.5%	-12.4%	17.0%	?	i
CCN(CC)S(=O)(=O)c1ccc2c(c1)c(=O)c(C(=O)NCc1cccs1)cn2C	5.3%	-31.3%	-2.7%	-124.8%	i	6.51µM*
O=C(NCc1ccc2c(c1)OCO2)c1cc([N+](=O)[O-])ccc1N1CCCCC1	8.8%	2.59µM*	-13.7%	5.8µM*	2.06µM*	?
C[C@@H]1[C@@H](Sc2ccccc2)CC(=O)O[C@@H]1c1ccc(-c2ccccc2)cc1	-1.1%	101.0%	-8.7%	28.3%	?	?
c1ccc(Nc2ncncc2-c2ccoc2)cc1	-0.7%	nt	17.8µM*	nt	nt	nt
O=C1/C(=C/c2ccc(O)cc2)COc2ccccc21	-2.5%	?	2.9%	18.4µM*	i	i
CCNC(=O)CN(CC)S(=O)(=O)c1cccc2cc(C)cnc12	nt	nt	9.9%	nt	nt	nt
CC1(c2ccccc2)CC(C)(C)n2c(O)c(C3=NC(=S)NC3=O)c3cccc1c32 (stereo unspecified)	0.9%	7.9%	0.0%	16.5%	?	11.6µM*
CC(=O)Nc1cccc(C(=O)OCC(=O)c2ccc[nH]2)c1	nt	nt	10.1%	nt	nt	nt
O=C(CCl)Nc1ccc(Oc2cnc3ccccc3n2)cc1	-28.0%[38.3 µM]	?	?	?	6.51µM*	14.6µM*

High-throughput results deposited in PubChem by National Center for Advancing Translational Sciences (NCATS).
